The record followed here is PubChem BioAssay AID2013 (Sanford-Burnham Center for Chemical Genomics, 2009).

SMILES strings stand for the structures. The campaign covered roughly 290,000 compounds. About 370 (0.13%) were called active.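 Rule for the calls: active = spots per cell inhibited over 60%, with over 100 cells counted and total cytoplasm intensity under 500,000; inconclusive = wells with under 100 cells, flagged as likely toxic; inactive = the rest.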 This excerpt belongs to a sample that is enriched for actives. Entries with a potency or affinity are not part of this list.

The test deals with G-protein coupled receptor 55 (Homo sapiens) (UniProt Q9Y2T6). Briefly: GPR55 antagonists blocking LPI-driven arrestin recruitment, primary screen, imaging, U2OS, beta-arrestin-GFP, LPI agonist (AID 2013).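 Note: U2OS cells stably carrying GPR55 and arrestin-GFP stimulated by 5 µM LPI near EC80; imaged beta-arrestin-GFP aggregate spots per cell after agonist stimulation; plate controls were LPI-stimulated DMSO wells for no effect and DMSO wells without LPI for full effect.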 The following applies: U2OS GPR55 beta-arrestin-GFP translocation imaging, LPI antagonism; at 10 µM; active compounds read high. In general terms: Activated receptors often draw arrestin, which recruitment assays turn into a signal.
Chain of G-protein coupled receptor 55 (Homo sapiens) (Q9Y2T6 whole entry, looked up): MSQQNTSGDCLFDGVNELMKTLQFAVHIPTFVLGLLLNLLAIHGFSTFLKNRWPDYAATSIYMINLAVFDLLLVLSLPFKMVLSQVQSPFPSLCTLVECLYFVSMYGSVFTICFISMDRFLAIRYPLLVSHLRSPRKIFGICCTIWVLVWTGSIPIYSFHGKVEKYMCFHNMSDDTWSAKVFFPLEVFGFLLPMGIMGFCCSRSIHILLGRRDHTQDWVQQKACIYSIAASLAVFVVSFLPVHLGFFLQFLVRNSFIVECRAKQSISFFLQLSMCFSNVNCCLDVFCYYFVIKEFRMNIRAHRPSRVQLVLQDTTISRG
Regarding `O=C(O)CSCC(=O)Nc1ccc(S(=O)(=O)N2CCCCC2)cc1`, the inhibition (commonly the relative decrease from the control value, in per cent) is 8.7% (inactive).
For `N#CC1=C2N=C(N)c3ccccc3N2C2=C(C(=O)CCC2)C1c1ccc(F)cc1` (centres undefined), the inhibition is 13.1% (inactive).
`N[C@@H](Cc1ccc(O)c(I)c1)C(=O)O`: the inhibition was 8.6% (inactive).
As for `c1ccc2c(c1)OCC(c1csc3ncnc(N4CCCC4)c13)O2` (centres undefined), the inhibition is 26.4% (inactive).
`Cc1nn(-c2ccccc2)c2[nH]c(=O)c(CNCc3ccc4c(c3)OCO4)cc12`: the inhibition is -26.6% (inactive).
Take `CC(C)c1nnc(NC(=O)CCC(=O)NCc2ccccc2Cl)s1`: the inhibition was 13% (inactive).
As to `COc1ccc(-c2c3c(=O)n(C)c(=O)n(C)c3cn2-c2cc(OC)ccc2OC)cc1`, the inhibition was 11.5% (inactive).
Consider `COc1ccc2c(c1)NC(c1ccc(N(C)C)cc1)c1cccn1-2` (centres undefined), for which the inhibition is 67% (active).
To `CCOCCc1nn2c(=O)cc(CSCC(=O)Nc3ccc(OC)cc3)nc2s1` belongs 16.4% (inactive).
As for `Cc1ccc(N2CN(CCc3ccccc3)CNC2=S)cc1`, the figure is 5% (inactive); as for `Cc1ccc(NC(=S)N(CCCN2CCOCC2)Cc2cccs2)c(C)c1`, 25.2% (inactive).
To `CCOC(=O)c1c(NC(=O)C2=C(C)NC(=S)NC2c2ccc(F)cc2F)sc(C)c1C` (centres undefined) belongs 10% (inactive); to `c1ccc(CN2CCC(Nc3nc(-c4cccs4)nc4ccccc34)CC2)cc1`, 84.6% (active).
As to `O=C(NCc1ccc2c(c1)OCO2)Nc1ccc(Cl)cc1`, the inhibition was -2.2% (inactive).
Take `CCCCOC(=O)CSC(=S)N(C)Cc1cccs1`: the inhibition is -12.9% (inactive).
To `CCOc1ccc(CN2CCNC(=O)C2CC(=O)NCc2csc(C)n2)cc1` (centres undefined) belongs -5.2% (inactive); to `O=C(Nc1ccc(F)cc1)c1ccccc1Oc1ccc(C(F)(F)F)cc1[N+](=O)[O-]`, 24.3% (inactive); to `Cc1nnsc1Sc1ccccc1C(=O)O`, -7.1% (inactive).
`CN(C)CCNC(=O)COc1ccc(C23CC4CC(CC(C4)C2)C3)cc1`: the inhibition was 33.6% (inactive).
Consider `Cn1c(NC(=O)c2cc(-c3ccc4c(c3)OCO4)nc3ccccc23)cc(=O)n(C)c1=O`, for which the inhibition is 9.3% (inactive).
Regarding `Cc1cc(C)c(Nc2cc(S(=O)(=O)O)c(N)c3c2C(=O)c2ccccc2C3=O)c(C)c1`, the inhibition was 66.8% (active).
For `CC1=NN(c2cccc(C(=O)O)c2)C(=O)/C1=C\C=C\c1ccco1`, the inhibition was 10.3% (inactive).
Regarding `CC(C)N=C(NS(=O)(=O)c1ccccc1)C(Cl)(Cl)Cl`, the inhibition was 52.5% (inactive).
As for `Oc1ccccc1C1=NN(c2ccccc2)C(c2ccc(F)cc2)C1` (centres undefined), the figure is -10.6% (inactive); as for `Cc1cnc(NC(=O)NCC2CCCC(CNC(=O)Nc3ncc(C)s3)C2)s1` (centres undefined), -6.9% (inactive); as for `O=C(CN(c1ccc(Cl)cc1)S(=O)(=O)c1ccc(Cl)c([N+](=O)[O-])c1)NCCc1ccc(F)cc1`, 7.2% (inactive).
Take `C#CCOCCOCCOCCNc1nc(N2CCN(C(=O)[C@H](CCC(=O)O)n3cc(C(N)CC(C)C)nn3)CC2)nc(N2CCN(C(=O)[C@H](Cc3ccc(O)cc3)n3cc(C(N)[C@H](C)CC)nn3)CC2)n1` (some centres undefined): the inhibition was 13% (inactive).
As for `CCCn1cc(CN2CCC(n3nccc3NC(=O)c3ccc4c(c3)OCO4)CC2)c(C)n1`, the inhibition was 6% (inactive).
To `Cc1nn2c(N3CCOCC3)cc(C(C)(C)C)nc2c1-c1ccc(Cl)cc1` belongs -7.5% (inactive); to `O=S(=O)(c1ccc(Br)cc1)c1nc(-c2ccco2)oc1NCC1CCCO1` (centres undefined), -16.8% (inactive).
As for `NS(=O)(=O)c1ccc(CCNC(=O)CSc2nc3ccsc3c(=O)n2CCCCCC(=O)O)cc1`, the inhibition was 14.8% (inactive).
As for `COc1ccc(S(=O)(=O)N(CC(=O)N2CCCCCC2)c2ccccc2OC)cc1`, the figure is 9.8% (inactive).
With `COc1ccccc1OCC(=O)NCc1nc(-c2ccccc2)no1`, the inhibition is 4.4% (inactive).
For `CN(c1ccccc1)S(=O)(=O)c1ccc(NC(=O)C2CCCCC2C(=O)O)cc1` (centres undefined), the inhibition was 45.5% (inactive).
For `COc1ccc2c(C)cc(SCn3nnc4ccccc4c3=O)nc2c1`, the inhibition is -3.7% (inactive).
Turning to `Cc1ccc(-c2csc3ncnc(Oc4cccc5ccc(C)nc45)c23)cc1`, the inhibition was 3.8% (inactive).
`O=C(NCc1ccc2c(c1)OCO2)c1nc(Cn2cc([N+](=O)[O-])cn2)no1`: the inhibition was -20% (inactive).
As for `CCN1C(=O)N(CC)C(O)(c2ccccc2)C1(O)c1ccccc1` (centres undefined), the figure is 14.2% (inactive); as for `Nn1c(COc2cccc(Cl)c2)nc2ccccc2c1=O`, -10.2% (inactive).
To `N/C(Cc1cccs1)=N\OC(=O)COc1ccc(Cl)cc1Cl` belongs -3.5% (inactive); to `Cn1c(=O)c2c(ncn2Cc2nnc(N)s2)n(C)c1=O`, 3.3% (inactive).
For the compound `O=C(CC12CC3CC(CC(C3)C1)C2)Nc1ccc(C(=O)O)cc1`, the inhibition was -2.4% (inactive).
As for `Cc1csc(NC(=O)CCC(=O)N(CC(=O)NC2CCCCC2)c2ccccc2)n1`, the inhibition is 7.7% (inactive).
As for `Cc1ccc(C(C)C)c(OCC(=O)Nc2cccc(S(=O)(=O)NC3=NCCCCC3)c2)c1`, the inhibition is -2.2% (inactive).
`CCN(Cc1cn2cccnc2n1)C1CCCCC1`: the inhibition is 87.7% (active).
On to `O=C1NC(=S)N/C1=C/c1cc2c(cc1[N+](=O)[O-])OCO2`, for which the inhibition is 4.7% (inactive).
Regarding `Cc1cccn2c(=O)c3cc(C(=O)NC4CCCC4)c(=N)n(C4CCCCC4)c3nc12`, the inhibition is 19.8% (inactive).
As for `COc1ccc(N2C(=O)S[C@@H]3CS(=O)(=O)C[C@@H]32)cc1`, the inhibition is 14.8% (inactive).
Consider `Cc1[nH]c(C)c(S(=O)(=O)N2CCCCC2)c1C(=O)N1CCCCC1`, for which the inhibition is 29.6% (inactive).
To `CCCN1C2CCCC1CC(NC(=O)c1cc(OC)cc(OC)c1)C2` (centres undefined) belongs 4.9% (inactive); to `Cc1ccc(-c2nc(-c3nccc4ccccc34)oc2-c2ccccc2)cc1`, 25% (inactive).
As to `COc1ccccc1-c1c(-c2ccc(O)cc2O)n[nH]c1C(F)(F)F`, the inhibition was 5.7% (inactive).
Regarding `Cc1cc(NS(=O)(=O)c2ccc(NC(=O)C(C)Oc3ccc(C(C)C)cc3)cc2)no1` (centres undefined), the inhibition was -4.7% (inactive).
Take `OC(CN1CCN(Cc2ccccc2)CC1)Cn1c2ccccc2c2ccccc21` (centres undefined): the inhibition was 36.2% (inactive).
With `O=C(NCc1ccco1)C(=O)NCC1OCCN1C(=O)c1ccc(Cl)cc1` (centres undefined), the inhibition is 2.4% (inactive).
`O=C(COc1ccccc1F)NCC(c1ccco1)N1CCCC1` (centres undefined): the inhibition was 24.1% (inactive).
Regarding `Cc1c(CN2CCN(CC(C)(C)C)C(CCO)C2)[nH]c2ccccc12` (centres undefined), the inhibition is 7.5% (inactive).
Turning to `CCc1oc(C(=O)O)cc1COC`, the inhibition is 3.5% (inactive).
For the compound `O=C(O)CNS(=O)(=O)c1ccc(-c2ccccc2)cc1`, the inhibition was 75.2% (active).
As to `CC1(C)OC(=CC=Nc2ccc(Cl)cc2)OC1(C)C`, the inhibition was -0.4% (inactive).
As for `N#Cc1c(N)nc2c(c1-c1ccccc1)CCCC2`, the figure is 14.6% (inactive); as for `O=C(N1CCOCC1)C1(c2ccc(Cl)cc2)CCCC1`, 44.4% (inactive).
`Cc1ccccc1CN(C)CC(=O)Nc1ccccc1Oc1ccccc1`: the inhibition was 52.5% (inactive).
On to `COC(=O)C1CCN(C2=C(NS(=O)(=O)c3ccc(Cl)cc3)C(=O)c3ccccc3C2=O)CC1`, for which the inhibition was 2% (inactive).
To `O=C(O)c1ccc(Nc2cc(Cl)c3nonc3c2[N+](=O)[O-])cc1` belongs 15.1% (inactive); to `Cc1onc(-c2ccc(Cl)cc2Cl)c1C(=O)/C=C/N(C)C`, 3.5% (inactive); to `Cc1ccc(C)c(-c2cc(C(=O)Nc3sc(C)c(C)c3C(N)=O)c3ccccc3n2)c1`, 18% (inactive).
For `C=C(C)CSc1nc2ncc(Cl)cc2[nH]1`, the inhibition is 17.6% (inactive).
As to `CCCCNC(=O)CN1C(=O)C(CC)Oc2ccc(Cl)cc21` (centres undefined), the inhibition is 2.3% (inactive).
As for `Cc1nn(C(C)(C)C)c(OC(=O)c2ccco2)c1Sc1ccccc1`, the figure is 7% (inactive); as for `Cc1cccc2c1c(N=NC(N)=S)c(O)n2C1OC(CO)C(O)C(O)C1O` (centres undefined), -13.4% (inactive); as for `O=C(NC1CCCC1)C(c1cccnc1)N(C(=O)c1ccco1)c1cccc(F)c1` (centres undefined), -23.3% (inactive).
To `CN(Cc1ccc(Cl)cc1Cl)C(=O)CNC(=O)c1ccco1` belongs 8.3% (inactive).
For `CCCCn1c(NC(C)=O)c(C#N)c2nc3ccccc3nc21`, the inhibition was 17% (inactive).
As to `O=C(O)COc1ccccc1/C=C1\SC(=Nc2ccc(F)cc2)N(c2ccc(F)cc2)C1=O`, the inhibition was 12.7% (inactive).
`COc1ccc(C(CCNC(C)c2ccccc2)c2ccc(F)cc2)cc1` (centres undefined): the inhibition is 29.1% (inactive).
Turning to `Cc1ccc(S(=O)(=O)N2CCCCC2)cc1NC(=O)COC(=O)C1CC2C=CC1C2` (centres undefined), the inhibition was -2.7% (inactive).
With `CC(=O)N1CCN(S(=O)(=O)c2ccc(C)cc2)C1c1ccc(N(C)C)cc1` (centres undefined), the inhibition is 3.3% (inactive).
For `Cc1ccnc(NC2(C(F)(F)F)N=C(c3ccccc3)NC2=O)c1` (centres undefined), the inhibition was -6% (inactive).
`CC(=O)N/C(=N/c1nc(C)cc(C)n1)Nc1ccc(NC(C)=O)cc1`: the inhibition is -4.3% (inactive).
On to `COc1ccc2oc(C(=O)OCC(=O)NC(C)c3ccccc3)c(C)c2c1` (centres undefined), for which the inhibition was -1.9% (inactive).
`O=C(c1cc(C2CC2)nc2ccc(Br)cc12)N1N=C(C(F)F)CC1(O)C(F)F` (centres undefined): the inhibition was 9.1% (inactive).
Take `O=C(c1cccc(S(=O)(=O)N2CCN(c3ccccc3)CC2)c1)N1CC=C(c2ccccc2)CC1`: the inhibition is 4.3% (inactive).
With `Cc1ccc(-c2cc(C(=O)Nc3ccc(S(=O)(=O)Nc4onc(C)c4C)cc3)c3ccccc3n2)cc1`, the inhibition is -14.3% (inactive).
On to `Cc1ccccc1NC1=C/C(=N\S(=O)(=O)c2cccs2)c2ccccc2C1=O`, for which the inhibition is -11.4% (inactive).
`CCOCc1nnc(NC(=O)c2cc(OC)c(OC)cc2[N+](=O)[O-])s1`: the inhibition is 1.7% (inactive).
For the compound `COc1cc(C(=O)NCc2nnc(SCC(=O)Nc3nc4ccccc4s3)o2)cc(OC)c1OC`, the inhibition was -13.1% (inactive).
In the case of `N#Cc1c(Cl)nc(SCc2ccccc2)nc1-c1ccccc1`, the inhibition is -1.5% (inactive).
As for `CN(C)c1ccc(C2(c3ccc(N(C)C)cc3)OC(=O)c3cc(N)ccc32)cc1`, the figure is 6.1% (inactive).
For the compound `Cc1ccc(S(=O)(=O)N2CC=C(C(=O)NC3CC3)CC2)cc1`, the inhibition was 17.2% (inactive).
As for `CC(C)CCNCC(O)CON=C1c2ccccc2-c2ccccc21` (centres undefined), the inhibition is 35% (inactive).
To `c1cc2c3c(cccc3c1)C(N1CCCCCC1)=N2` belongs 17.5% (inactive); to `O=C(NNC(=S)NCc1ccccc1)c1ccc(Br)o1`, 13.5% (inactive).
Regarding `CCOC(=O)CSc1nc2c(sc(=S)n2-c2ccc(OCC)cc2)c(=O)[nH]1`, the inhibition is -5.3% (inactive).
